Assay results from the supplement of paper PMC8728848.
Shown is part of a subset that was picked to be rich in the strongest signals.

How the values were obtained:
Assay in all cases: glycan array binding signal (z-score within array); higher = stronger binding
Details in all cases: glycan notation: IUPAC condensed, linker removed
[1] = target: Gal(b1-4)GlcNAc(b1-3)Gal(b1-4)GlcNAc(b1-3)Gal(b1-4)GlcNAc(b1-3)Gal(b1-4)GlcNAc(b1-2)[Gal(b1-4)GlcNAc(b1-3)Gal(b1-4)GlcNAc(b1-3)Gal(b1-4)GlcNAc(b1-3)Gal(b1-4)GlcNAc(b1-6)]Man(a1-6)[Gal(b1-4)GlcNAc(b1-3)Gal(b1-4)GlcNAc(b1-3)Gal(b1-4)GlcNAc(b1-3)Gal(b1-4)GlcNAc(b1-2)Man(a1-3)]Man(b1-4)GlcNAc(b1-4)[Fuc(a1-6)]GlcNAc
Summary of the method: (§1)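 Glycan array binding is given as a within-array Z-score, which can be read as non-binding when negative. The arrays, 3228 of them, came from the Consortium for Functional Glycomics database and were retained only where the protein sequence was available. Z-scores were averaged across arrays of the same protein sequence at different concentrations or buffers and across linkers.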

[2] = target: Gal(b1-4)GlcNAc(b1-3)Gal(b1-4)GlcNAc(b1-3)Gal(b1-4)GlcNAc(b1-3)Gal(b1-4)GlcNAc(b1-3)Gal(b1-4)GlcNAc(b1-2)[Gal(b1-4)GlcNAc(b1-3)Gal(b1-4)GlcNAc(b1-3)Gal(b1-4)GlcNAc(b1-3)Gal(b1-4)GlcNAc(b1-3)Gal(b1-4)GlcNAc(b1-6)]Man(a1-6)[Gal(b1-4)GlcNAc(b1-3)Gal(b1-4)GlcNAc(b1-3)Gal(b1-4)GlcNAc(b1-3)Gal(b1-4)GlcNAc(b1-3)Gal(b1-4)GlcNAc(b1-2)Man(a1-3)]Man(b1-4)GlcNAc(b1-4)[Fuc(a1-6)]GlcNAc
Summary of the method: as §1

[3] = target: Gal3S(b1-3)[Fuc(a1-4)]GlcNAc
Summary of the method: as §1

Gal3S(b1-4)Glc = target: Gal3S(b1-4)Glc
Summary of the method: as §1

[4] = target: Gal3S(b1-4)[Fuc(a1-3)]GlcNAc6S
Summary of the method: as §1

Gal6S(b1-4)Glc = target: Gal6S(b1-4)Glc
Summary of the method: as §1

GalNAc(a1-3)GalNAc = target: GalNAc(a1-3)GalNAc
Summary of the method: as §1

Glc(a1-4)Glc = target: Glc(a1-4)Glc
Summary of the method: as §1

[5] = target: GlcNAc(b1-2)Man(a1-3)[GlcNAc(b1-2)Man(a1-6)]Man(b1-4)GlcNAc(b1-4)GlcNAc
Summary of the method: as §1

[6] = target: GlcNAc(b1-3)Gal(b1-3)GalNAc
Summary of the method: as §1

[7] = target: GlcNAc(b1-3)Gal(b1-4)GlcNAc(b1-3)Gal(b1-4)GlcNAc(b1-3)Gal(b1-4)GlcNAc(b1-3)Gal(b1-4)GlcNAc(b1-2)Man(a1-3)[GlcNAc(b1-3)Gal(b1-4)GlcNAc(b1-3)Gal(b1-4)GlcNAc(b1-3)Gal(b1-4)GlcNAc(b1-3)Gal(b1-4)GlcNAc(b1-2)Man(a1-6)]Man(b1-4)GlcNAc(b1-4)[Fuc(a1-6)]GlcNAc
Summary of the method: as §1

[8] = target: GlcNAc(b1-4)GlcNAc(b1-4)GlcNAc
Summary of the method: as §1

[9] = target: Man(a1-2)Man(a1-3)[Man(a1-6)]Man(a1-6)[Man(a1-2)Man(a1-3)]Man(b1-4)GlcNAc(b1-4)GlcNAc
Summary of the method: as §1

[10] = target: Man(a1-3)[Man(a1-6)]Man(a1-6)[Man(a1-3)]Man
Summary of the method: as §1

[11] = target: Neu5Ac(a2-3)Gal(b1-4)GlcNAc(b1-3)Gal(b1-4)GlcNAc(b1-6)[Gal(b1-3)]GalNAc
Summary of the method: as §1

[12] = target: Neu5Ac(a2-3)Gal(b1-4)[Fuc(a1-3)]GlcNAc
Summary of the method: as §1

[13] = target: Neu5Ac(a2-3)Gal(b1-4)[Fuc(a1-3)]GlcNAc(b1-6)[Neu5Ac(a2-3)Gal(b1-3)]GalNAc
Summary of the method: as §1

[14] = target: Neu5Ac(a2-6)Gal(b1-4)GlcNAc
Summary of the method: as §1

[15] = target: Neu5Ac(a2-6)Gal(b1-4)GlcNAc(b1-2)Man(a1-3)[Neu5Ac(a2-6)Gal(b1-4)GlcNAc(b1-2)Man(a1-6)]Man(b1-4)GlcNAc(b1-4)[Fuc(a1-6)]GlcNAc
Summary of the method: as §1

[16] = target: Neu5Ac(a2-6)Gal(b1-4)GlcNAc(b1-2)Man(a1-6)[Gal(b1-4)GlcNAc(b1-2)Man(a1-3)]Man(b1-4)GlcNAc(b1-4)GlcNAc
Summary of the method: as §1

[17] = target: Neu5Ac(a2-6)Gal(b1-4)GlcNAc(b1-3)Gal(b1-4)GlcNAc
Summary of the method: as §1

[18] = target: Neu5Ac(a2-6)GalNAc(b1-4)GlcNAc
Summary of the method: as §1

[19] = target: Neu5Ac(a2-6)GlcNAc(b1-4)GlcNAc
Summary of the method: as §1

[20] = target: Neu5Ac(a2-8)Neu5Ac(a2-8)Neu5Ac(a2-3)[GalNAc(b1-4)]Gal(b1-4)Glc
Summary of the method: as §1

[21] = target: Neu5Ac(b2-6)Gal(b1-4)GlcNAc
Summary of the method: as §1

[22] = target: Neu5Ac9Ac(a2-3)Gal(b1-3)GlcNAc
Summary of the method: as §1

[23] = target: Neu5Ac9Ac(a2-3)Gal(b1-4)GlcNAc
Summary of the method: as §1

[24] = target: Neu5Gc(a2-3)Gal(b1-3)[Fuc(a1-4)]GlcNAc
Summary of the method: as §1

Neu5Gc(a2-6)GalNAc = target: Neu5Gc(a2-6)GalNAc
Summary of the method: as §1

B1: rMpL (Macrolepiota procera) (protein)
chain: MSTQVSSGRTYKITNVIAGTVIDLSGEDNKSIIGYPYHSGKNQQWTFNWTGKAWTLRSASSGSYLGIEGTPAGGTRLVAVNDPFEWHIWRDEANENAFRIFVPFTNYNLDLSGYGDTTPGTPVQLWWTWEGLHQTWTIDRP
- glycan array binding signal (z-score) [1]: 4.7
- glycan array binding signal (z-score) [2]: 4.6
- glycan array binding signal (z-score) [3]: -0.271
- glycan array binding signal (z-score) (Gal3S(b1-4)Glc): -0.325
- glycan array binding signal (z-score) [4]: -0.333
- glycan array binding signal (z-score) (Gal6S(b1-4)Glc): -0.233
- glycan array binding signal (z-score) (GalNAc(a1-3)GalNAc): -0.265
- glycan array binding signal (z-score) (Glc(a1-4)Glc): -0.289
- glycan array binding signal (z-score) [5]: -0.322
- glycan array binding signal (z-score) [6]: -0.302
- glycan array binding signal (z-score) [7]: -0.17
- glycan array binding signal (z-score) [8]: -0.382
- glycan array binding signal (z-score) [9]: -0.35
- glycan array binding signal (z-score) [10]: -0.268
- glycan array binding signal (z-score) [11]: -0.198
- glycan array binding signal (z-score) [12]: -0.32
- glycan array binding signal (z-score) [13]: -0.185
- glycan array binding signal (z-score) [14]: -0.358
- glycan array binding signal (z-score) [15]: -0.168
- glycan array binding signal (z-score) [16]: 0.028
- glycan array binding signal (z-score) [17]: -0.363
- glycan array binding signal (z-score) [18]: -0.425
- glycan array binding signal (z-score) [19]: -0.364
- glycan array binding signal (z-score) [20]: -0.174
- glycan array binding signal (z-score) [21]: -0.33
- glycan array binding signal (z-score) [22]: -0.374
- glycan array binding signal (z-score) [23]: 0.277
- glycan array binding signal (z-score) [24]: -0.335
- glycan array binding signal (z-score) (Neu5Gc(a2-6)GalNAc): -0.358
